Data as given in PubChem BioAssay AID652283 (National Center for Advancing Translational Sciences (NCATS), 2013).
Results filed as inconclusive are left out. Calls of active or inactive are those of the source. Calls follow the shape of the dose curve; as a rule, active = well fitted inhibition curve with a large enough effect; inconclusive = small, poorly fitted or top-dose-only effect; inactive = no such curve, though single readings can be large or run the other way.

Test: qHTS Assay for Lipid Storage Modulators: COS7 Assay against Probe and Analogs
Conditions: COS7 lipid droplet area, BODIPY imaging, 18 h; cells loaded with 400 µM oleic acid
Method in brief: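 COS7 cells treated 17-18 h with compound in 5% FBS medium, 0.2% DMSO and 400 microM oleic acid. Fixed cells stained with BODIPY 493/503 and Hoechst; lipid droplets counted from microscope images by visual review and image segmentation.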

SMILES	max response	Potency
CCOc1ccc(CCNC(=O)CN(C)C)cc1OCC	-3.2% (inactive)	
CC1=C(C(=O)NC2CCCc3c2cnn3-c2ccc(F)cc2F)OCCO1 (stereo not drawn)		13.2 µM (active)
O=C(NC1CCCc2c1cnn2-c1ccc(F)cc1F)c1cccs1 (stereo not drawn)	-60.6% (inactive)	
CCOc1ccc(CCNC(=O)c2ccccn2)cc1OCC	1.41% (inactive)	
CCOc1ccc(CCNC(=O)c2ccc(N3N=C(C)CC3=O)cc2)cc1OCC	0.211% (inactive)	
CC(C)(NC(=O)Nc1ccccc1Cl)C(=O)N1CCC(C(=O)O)CC1	21.7% (inactive)	
O=C(NC1CCCc2c1cnn2-c1ccc(F)cc1F)c1cccc(=O)[nH]1 (stereo not drawn)	14.9% (inactive)	
O=C(Nc1cccc2nn(-c3ccc(F)cc3)cc12)c1ccccn1	9.12% (inactive)	
Cc1cccc(-c2ccc3ncnc(NCc4cccc(F)c4)c3c2)c1	-9.55% (inactive)	
CCOc1ccc(CCNC(=O)c2cc3sccc3n2Cc2ccccc2)c(F)c1OCC		16.6 µM (active)
O=C(NCCc1ccc2c(c1)OCO2)c1cc2sccc2[nH]1	5.04% (inactive)	
CCOc1ccc(CCNC(=O)c2ccc(C3(C(F)(F)F)N=N3)cc2)cc1OCC		7.43 µM (active)
CCOc1ccc(CCNC(=O)Cc2ccccc2)cc1OCC	-10.6% (inactive)	
O=C(NCCc1ccc2c(c1)OCO2)c1cc2sccc2n1Cc1ccccc1	19.6% (inactive)	
CCOC(=O)C1CCN(C(=O)C(C)(C)NC(=O)Nc2ccc(C#N)cc2)CC1	-15.2% (inactive)	
CCOc1ccc(CCN(C)C(=O)c2cc3sccc3n2Cc2ccccc2)cc1OCC		11.8 µM (active)
O=C(NC1CCCc2c1cnn2-c1ccc(F)cc1F)c1ccc(C(=O)c2ccccc2)cc1 (stereo not drawn)	18.1% (inactive)	
CCOc1ccc(CCNC(=O)c2cc3ccccc3n2Cc2cc(C)cc(C)n2)cc1OCC		1.48 µM (active)
O=C(NC1CCCc2c1cnn2-c1ccc(F)cc1F)c1cnon1 (stereo not drawn)	13.2% (inactive)	
O=C(NC1CCCc2c1cnn2-c1ccc(F)cc1F)c1ccncc1 (stereo not drawn)	1.34% (inactive)	
Cc1cc2c(cc1C1(c3ccc(C(=O)O)cc3)CC1)C(C)(C)CCC2(C)C	-1.19% (inactive)	
CCOc1ccc(CCNC(=O)C2CCCCC2)cc1OCC	-8.52% (inactive)	
CC(C)(C)OC(=O)N1CCCCC1C(=O)NC1CCCc2c1cnn2-c1ccc(F)cc1F (stereo not drawn)	7.96% (inactive)	
CCOc1ccc(CCNC(=O)c2cc3sccc3n2Cc2ccc(Cl)c(F)c2)cc1OCC		0.296 µM (active)
CCOc1ccc(CCNC(=O)C2COc3ccccc3O2)cc1OCC (stereo not drawn)		18.7 µM (active)
CCn1c(C(=O)NCCc2ccc(OC)c(OC)c2)cc2sccc21	3.82% (inactive)	
CCOc1ccc(CCNC(=O)c2cc3sccc3n2Cc2ccccc2)cc1OCC		0.935 µM (active)
O=C(O)c1cccc(-c2noc(-c3ccccc3F)n2)c1	-6.12% (inactive)	
